Screening results (PubChem)
GDH-TPI counter: GDH-TPI coupled enzyme inhibition counter-screen; GDH-TPI coupled enzyme counterscreen, NADH absorbance; AID 588335; 1.2% of 360,000 active; inhibition, % at 4.8 µM
CCHFV vOTU inh: CCHFV vOTU protease inhibition | Pep-AMC fluorescence | inhibition, % at 11.5 µM | 0.55% of 370,000 active | AID 651958
RecA splice inh: Mtb RecA intein splicing inhibition | P9WHJ3 | cell-free RecA intein splicing, fluorescence | inhibition, % (no concentration beside the values) | 0.75% of 290,000 active; in the data active means inhibition above about 30%
Target sequence (P9WHJ3 whole entry, looked up, canonical isoform): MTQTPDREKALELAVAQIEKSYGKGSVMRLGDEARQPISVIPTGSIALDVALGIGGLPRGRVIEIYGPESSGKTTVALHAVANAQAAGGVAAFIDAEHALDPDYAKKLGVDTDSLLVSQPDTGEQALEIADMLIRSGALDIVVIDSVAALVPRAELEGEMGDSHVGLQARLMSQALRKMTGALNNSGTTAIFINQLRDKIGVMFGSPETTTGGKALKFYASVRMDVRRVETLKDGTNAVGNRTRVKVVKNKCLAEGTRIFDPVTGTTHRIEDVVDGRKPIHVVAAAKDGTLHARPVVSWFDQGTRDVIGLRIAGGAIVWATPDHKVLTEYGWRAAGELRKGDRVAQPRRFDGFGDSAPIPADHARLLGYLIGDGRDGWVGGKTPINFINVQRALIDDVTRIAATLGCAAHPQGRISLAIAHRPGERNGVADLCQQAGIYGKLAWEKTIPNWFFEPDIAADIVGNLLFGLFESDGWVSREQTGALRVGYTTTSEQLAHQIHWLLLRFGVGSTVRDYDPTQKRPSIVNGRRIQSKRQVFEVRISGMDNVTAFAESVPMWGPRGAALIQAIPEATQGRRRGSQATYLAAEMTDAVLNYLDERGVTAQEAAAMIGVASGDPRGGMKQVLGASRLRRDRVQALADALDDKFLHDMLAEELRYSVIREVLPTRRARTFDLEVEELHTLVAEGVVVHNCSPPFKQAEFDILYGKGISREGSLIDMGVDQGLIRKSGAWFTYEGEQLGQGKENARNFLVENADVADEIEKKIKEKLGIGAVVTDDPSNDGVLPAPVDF
Mtb betalactam: beta-lactam sensitization of Mtb H37Rv | inhibition, % at 25 µM | 0.27% of 330,000 active | AID 434955 | M. tuberculosis H37Rv growth with meropenem, percent inhibition; call rule not given here;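 further: growth measured after seven days incubation then overnight dye step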
Mtb FBA inh: inhibits M. tuberculosis FBA enzyme; inhibition, % at 1 µM; 2.3% of 360,000 active; purified M. tuberculosis FBA, fluorescence read-out; in the data active means inhibition above about 27%
Hits are given with their value. A selection: hits, their analogues and other compounds. The true share with any hit is near 4.2%. Unless noted, no stated cut-off is given here; in the data, active means inhibition above about 30%; inactive means the rest.

CCOC(=O)/C(=C/c1ccc(N2CCC(c3ccccc3)=N2)cc1)C(C)=O was read as GDH-TPI counter inactive, RecA splice inh inactive and Mtb FBA inh inactive.
For C=CCn1cc(C(=O)OC)c(=O)c2cc(S(=O)(=O)N(CC)CC)ccc21 the results were GDH-TPI counter inactive, CCHFV vOTU inh inactive, RecA splice inh inactive, Mtb betalactam inactive and Mtb FBA inh inactive.
Screening Cc1cc(=O)oc2c(CN3CCOCC3)c(O)ccc12 returned GDH-TPI counter 37.5 and CCHFV vOTU inh inactive.
S=c1[nH]cnc2sc(-c3ccccc3)cc12 was read as GDH-TPI counter 52, CCHFV vOTU inh inactive, RecA splice inh inactive, Mtb betalactam inactive and Mtb FBA inh inactive.
`Cc1[nH]n(-c2ccccc2)c(=O)c1C=Nc1cccc(F)c1` gave GDH-TPI counter 32.5, CCHFV vOTU inh inactive, RecA splice inh inactive, Mtb betalactam inactive and Mtb FBA inh inactive.
CN1/C(=C/C(=O)COC(=O)C2COc3ccccc3O2)C(C)(C)c2ccccc21 (configuration not stated) was read as GDH-TPI counter 31.6, CCHFV vOTU inh inactive and Mtb FBA inh inactive.
Screening COc1ccc(-c2cc(=O)[nH]c3ccccc23)cc1 returned GDH-TPI counter inactive, CCHFV vOTU inh inactive, Mtb betalactam inactive and Mtb FBA inh inactive.
`Cc1ccc(NC(=O)C2CCN(S(=O)(=O)c3ccc4ccccc4c3)CC2)nc1` gave GDH-TPI counter inactive, CCHFV vOTU inh inactive and Mtb FBA inh inactive.
`Cc1cc(C)nc(NC(=O)/C=C/c2ccc3c(c2)OCO3)c1` gave GDH-TPI counter 40, CCHFV vOTU inh inactive, RecA splice inh inactive, Mtb betalactam inactive and Mtb FBA inh inactive.
Screening COc1ccc(/C=N/N2C(=N)SCC2=O)cc1 returned GDH-TPI counter 49, CCHFV vOTU inh inactive, RecA splice inh inactive, Mtb betalactam inactive and Mtb FBA inh inactive.
For CSC[C@H](NC(=O)COc1cc2c(c3oc(=O)cc(C)c13)CCC(C)(C)O2)C(=O)O the results were GDH-TPI counter inactive, CCHFV vOTU inh inactive, RecA splice inh inactive, Mtb betalactam inactive and Mtb FBA inh active.
`CNC(=O)/C(C#N)=C/c1c(N2CC(C)OC(C)C2)nc2ccccn2c1=O` (configuration not stated) gave GDH-TPI counter inactive, CCHFV vOTU inh inactive, RecA splice inh inactive, Mtb betalactam inactive and Mtb FBA inh 124.
Screening CN(C(=O)COC(=O)c1ccc(Cl)cc1N)C1CCS(=O)(=O)C1 (configuration not stated) returned GDH-TPI counter inactive, CCHFV vOTU inh inactive, RecA splice inh inactive, Mtb betalactam inactive and Mtb FBA inh 67.
Cc1cccc(-n2c(C)cc(/C=N/NC(=O)c3ccc(CN4CCOCC4)cc3)c2C)c1 was read as GDH-TPI counter 44.5, RecA splice inh inactive, Mtb betalactam inactive and Mtb FBA inh inactive.
Screening COc1ccc(/C=C/C(=O)NC(=S)NNC(=O)Cc2cccs2)cc1OC returned GDH-TPI counter 37.6, CCHFV vOTU inh inactive, RecA splice inh inactive, Mtb betalactam inactive and Mtb FBA inh inactive.
For N#C/C(=N/Nc1ccccc1F)C(=N)N1CCOCC1 the results were GDH-TPI counter 31.7, CCHFV vOTU inh inactive, RecA splice inh inactive, Mtb betalactam inactive and Mtb FBA inh inactive.
`CN(CCc1ccccn1)C1CCCN(S(=O)(=O)c2ccccc2)C1` (configuration not stated) gave GDH-TPI counter inactive, CCHFV vOTU inh inactive, RecA splice inh inactive, Mtb betalactam inactive and Mtb FBA inh inactive.
O=C1COc2ccc(C(=O)CSc3ccccc3C(=O)O)cc2N1 was read as GDH-TPI counter inactive, CCHFV vOTU inh inactive, RecA splice inh inactive, Mtb betalactam inactive and Mtb FBA inh inactive.
Screening Cc1cc(OCC(=O)Nc2ccccn2)c2c(C)c(C)c(=O)oc2c1 returned GDH-TPI counter inactive, CCHFV vOTU inh inactive, RecA splice inh inactive, Mtb betalactam inactive and Mtb FBA inh inactive.
Screening O=C(/C=C/c1cccs1)Nc1nncs1 returned GDH-TPI counter 70, CCHFV vOTU inh inactive, RecA splice inh inactive, Mtb betalactam inactive and Mtb FBA inh inactive.
Screening CCOc1ccc(NC(=O)CN2CCN(CC(=O)Nc3cccc(F)c3)CC2)cc1 returned GDH-TPI counter inactive, CCHFV vOTU inh inactive, Mtb betalactam inactive and Mtb FBA inh 152.5.
`COc1ccc(/C=C(/NC(=O)c2ccccc2)C(=O)N/N=C/c2sccc2C)cc1` gave GDH-TPI counter 52.1, CCHFV vOTU inh inactive, RecA splice inh inactive, Mtb betalactam inactive and Mtb FBA inh inactive.
`CCCCNC(=O)C1CCCN1C(=O)Nc1ccc2c(c1)OCO2` (configuration not stated) gave CCHFV vOTU inh inactive.
COCc1cc(C)n(CC(=O)Nc2ccc(Cl)cc2Cl)c(=O)c1C#N was read as GDH-TPI counter inactive, CCHFV vOTU inh inactive, RecA splice inh inactive, Mtb betalactam inactive and Mtb FBA inh 122.
For CN(C)CCCN1C(=O)c2cccc3cccc(c23)C1=O the results were GDH-TPI counter inactive, CCHFV vOTU inh inactive, RecA splice inh inactive, Mtb betalactam inactive and Mtb FBA inh 34.
Screening Cc1ccc(C2N(C)c3ccccc3-c3nc4ccccc4n32)o1 (configuration not stated) returned GDH-TPI counter inactive, CCHFV vOTU inh inactive, RecA splice inh inactive, Mtb betalactam inactive and Mtb FBA inh 183.1.
O=C1NC(=S)SC1=C1CCCCCC1 was read as GDH-TPI counter 33.2, CCHFV vOTU inh inactive, RecA splice inh inactive, Mtb betalactam inactive and Mtb FBA inh inactive.
For CCc1cc(C(=O)Cc2cnn(-c3ccccc3)c2)c(O)cc1O the results were GDH-TPI counter 50, CCHFV vOTU inh inactive, RecA splice inh inactive, Mtb betalactam inactive and Mtb FBA inh inactive.
For CCCCCCc1nc2ccccc2c(=O)n1N the results were GDH-TPI counter inactive, CCHFV vOTU inh inactive, RecA splice inh inactive, Mtb betalactam inactive and Mtb FBA inh 136.
`C=CCn1c(COc2ccccc2)nnc1SCC(=O)Nc1ccc(S(=O)(=O)Nc2cc(C)nc(C)n2)cc1` gave CCHFV vOTU inh inactive.
Cc1cc(C)cc(OC[C@@H](O)CN2CCC(C(O)(c3ccccc3)c3ccccc3)CC2)c1 was read as CCHFV vOTU inh inactive.
`CC(=O)Nc1ccc(NC(=O)/C=C/c2ccc3c(c2)OCO3)cc1` gave GDH-TPI counter inactive, CCHFV vOTU inh inactive, RecA splice inh inactive, Mtb betalactam inactive and Mtb FBA inh inactive.
`CC(=NCc1ccccc1)c1ccc(O)cc1O` gave GDH-TPI counter 33.6, CCHFV vOTU inh inactive and Mtb FBA inh inactive.
`O=C(COc1ccccc1)N/N=C/c1sc(=O)n(Cc2cccc(C(=O)O)c2)c1Cl` gave GDH-TPI counter inactive, CCHFV vOTU inh inactive, RecA splice inh inactive, Mtb betalactam inactive and Mtb FBA inh inactive.
COc1ccc(S(=O)(=O)N2CCCc3nc(-c4ccccc4)ccc32)cc1 was read as CCHFV vOTU inh inactive.
CCc1c(Cc2cccc(F)c2)ncn1CCc1ccccc1OC was read as CCHFV vOTU inh inactive.
`COc1ccc(-c2nc3c(n2O)CCc2c-3no[n+]2[O-])cc1` gave GDH-TPI counter 41, CCHFV vOTU inh inactive, RecA splice inh inactive, Mtb betalactam inactive and Mtb FBA inh inactive.
`Cc1cc(C)nc(N2CCC(C(=O)N(C)CCc3ccccn3)CC2)n1` gave CCHFV vOTU inh inactive.
